Rows were chosen to be rich in hits. Some 21% of all compounds tested hit in one or more screens of this group.
Pf growth 48h: inhibits P. falciparum growth in the first generation, 48 h; 310,000 compounds, 5.9% hits; P. falciparum luciferase growth in erythrocytes, 48 h; Potency, µM (titrated, usually from 28.7 µM), for inactives: top-dose activity change, negative = inhibition, actives largely listed as inhibitors; further: potency means the concentration at half of the fitted maximal effect; on the % scale 0 is the no-effect control and ±100 the full control effect
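Firefly luciferase activity from engineered P. falciparum reports growth; inhibitors lower the luminescent signal. Cultures contained 2% hematocrit erythrocytes at 0.1% final parasitemia.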
NS1 inh: blocks influenza NS1 protein function | Potency, µM (doses to about 46.1 µM), inactives show top-dose activity, positive = more growth | 270,000 compounds, 0.4% hits | AID 2326; calls by dose curve; further: potency means the concentration at half of the fitted maximal effect; actives are rising curves; nearly all actives have a fitted effect of over 50% in size
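S. cerevisiae expressing influenza A NS1, grown in glucose, washed, then diluted 1:100 into pH 6.0 -URA galactose medium with 23 nl compound. Growth recovery read as OD600; NS1-free strain serves as control.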
Pf growth 96h: P. falciparum growth inhibition at 96 hours; P. falciparum luciferase reporter growth, 96 h; Potency, µM (highest dose often 28.7 µM), inactives show at the top dose activity change, negative = inhibition, hits mostly inhibitors; 320,000 compounds, 6.9% hits; AID 504834; further: potency means the concentration at half of the fitted maximal effect; on the % scale 0 is the no-effect control and ±100 the full control effect
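Two parasite generations (96 h, 37 C, 5% CO2) of compound exposure in infected erythrocytes (0.05% parasitemia, 2% hematocrit). Luciferase-reporter P. falciparum; decreased luminescence indicates inhibited growth, aimed at apicoplast-acting delayed death.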
SARS PLpro yeast: inhibitors of SARS-CoV papain-like protease in yeast. S. cerevisiae expressing SARS-CoV PLpro, growth rescue. Potency, µM (doses to about 32.9 µM), for inactives: top-dose activity, positive = growth rescue, actives largely listed as activators. 330,000 compounds, 0.19% hits. AID 485353; calls by dose curve; further: potency means the concentration at half of the fitted maximal effect; 0% is about no effect; nearly all actives have a fitted effect of over 55% in size
CHX counter: counter-screen for Shiga toxin inhibitors: cycloheximide protein synthesis inhibition; cell reporter, cycloheximide protein synthesis inhibition counterscreen; 300,000 compounds, 12% hits; max response, %; AID 2314; in the data active means max response mostly above about 13%, no sharp cut-off; inactive means mostly below about 14%; further: read at 38.3 µM for the half of the compounds with a filed dose; 0% is about no effect
Shiga inhibitor: blocks Shiga toxin action in Vero cells. Vero cells, Shiga toxin protein synthesis inhibition reporter. inhibition, % at 38.7 µM. 290,000 compounds, 9.2% hits. AID 2315; in the data active means inhibition mostly above about 28%, no sharp cut-off; inactive means mostly below about 43%; further: 0% is about no effect
* marks the source's active call; other numbers are inactive results; i = inactive; ? = inconclusive; . = not tested or not shown; + = active, no number; [ ] = another dose, or the depositor's remark. Unless noted, the call rests on the fitted dose curve; in most records, active means well fitted inhibition curve with a large enough effect; inconclusive means small, poorly fitted or top-dose-only effect, or another doubt; inactive means no such curve, though single readings can be large or run the other way.

SMILES	Pf growth 48h	NS1 inh	Pf growth 96h	SARS PLpro yeast	CHX counter	Shiga inhibitor
O=C(Nc1ccc(S(=O)(=O)Nc2ccccc2)cc1)c1ccc(CN2CCOCC2)cc1	?	-4%	32%	-2%	5	-8
O=C(Nc1ccc(Cn2cccn2)cc1)c1ccc(COc2ccccc2Br)cc1	-30%	4%	12µM*	-7%	13	51
CCC(C)(C)n1nnnc1C(c1ccc2ncccc2c1)N1CCN2CCCC2C1 (stereo unspecified)	10µM*	-76%	142%	-2%	-4	-5
Nn1c(SCc2c(F)cccc2F)nnc1-c1ccccn1	90%	3%	172%	0%	32*	90*
Cc1cccc(-c2nnc3sc(-c4ccccc4C)nn23)c1	?	-90%	.	-1%	11	46*
CCCC(=O)n1nc(-c2ccc(Cl)cc2)nc1SC	78%	-5%	.	-4%	23*	67*
Cc1ccc(S(=O)(=O)n2ccc(-c3cccc(OCc4c(F)cccc4Cl)c3)n2)cc1	3.7µM*	26%	0.74µM*	?	-2	33
CCCC(=O)NC(=S)Nc1nc(-c2ccc(OC)cc2)cs1	64%	9%	13%	-2%	-4	-2
COc1ccc(C(C)=O)cc1COc1ccccc1[N+](=O)[O-]	5%	.	8%	2%	4	10
N#Cc1ccccc1NC(=O)COC(=O)c1cccs1	.	.	.	1%	.	.
CCc1ccc(C(=O)COC(=O)C(CCSC)NC(=O)c2ccccc2)cc1 (stereo unspecified)	11%	-5%	-7%	8%	22*	+
COc1ccc(C/C(C)=N/NC(=S)Nc2ccccc2)cc1	61%	-22%	80%	11µM*	42	86*
C=CCOC(=O)C1=C(C)NC(SCC(N)=O)=C(C#N)C1c1ccc(C)cc1 (stereo unspecified)	-7%	1%	?	1%	1	-6
Cc1ccc(S(=O)(=O)N2CCOCC2)cc1NCC(=O)Nc1ccc(OC(F)(F)F)cc1	.	.	.	0%	.	.
CCOC(=O)N1CCC(N2C(=O)c3ccccc3C2Nc2cc(OC)c(OC)c(OC)c2)CC1 (stereo unspecified)	?	-2%	?	-3%	-3	-2
CC(=O)Nc1ccc(N2CC(C)(C)C2=O)cc1	20%	4%	5%	0%	11	-3
COC(=O)c1ccc2nc(NC(=O)C3CCCCC3)sc2c1	126%	2%	?	0%	24*	18
Cc1cc(C)n2nc(C(=O)Nc3nccs3)nc2n1	98%	-2%	29%[5.75 µM]	1%	23*	84*
Cn1cc(CNC(=O)c2ccc3nc(Cc4ccccc4F)oc3c2)cn1	30%	-8%	13%	-5%	59*	89*
Cc1cc(=O)n2[nH]c(N)c(N=Nc3ccccc3)c2n1	1%	10%	6%	0%	-3	13
O=C(O)c1cccc(NC(=O)c2cccc(S(=O)(=O)N3CCCCC3)c2)c1	240%	?	?	-3%	-3	5
COC(=O)c1[nH]c2cccc(OC)c2c1NC(=O)CCN1CCN(c2ccccc2OC)CC1	?	-3%	-8%	5%	-3	-23
COc1ccc(OC)c(C(c2nnnn2C2CCCC2)N2CCc3ccccc3C2)c1 (stereo unspecified)	2.9µM*	-60%	24%	-28%	3	18
CCOc1ccccc1OCCCC(=O)NNC(=O)c1nn(C)c(=O)c2ccccc12	-22%	.	?	4%	.	.
CNC(=S)N(CCc1ccccc1)Cc1cc2cc(OC)c(OC)cc2[nH]c1=O	?	24%	?	8%	-1	-6
SMILES	Pf growth 48h	NS1 inh	Pf growth 96h	SARS PLpro yeast	CHX counter	Shiga inhibitor
CC(C)[C@H](NC(=O)OCc1ccccc1)C(=O)N[C@@H](Cc1c[nH]c2ccccc12)C(=O)O	12%	.	?	1%	.	.
O=C(CNC(=O)c1ccc(Cl)cc1Cl)OCc1nnc(-c2ccccc2Br)o1	.	.	.	-6%	.	.
O=C(Cn1nc(-c2ccc(Cl)cc2)c2ccccc2c1=O)NN1CCOCC1	18%	0%	12%	-1%	1	8
O=C(Nc1ccc(Cl)cn1)c1cc2c(s1)-c1ccccc1OC2	32%	-2%	76%	-1%	16*	34
Cc1ccc(C(c2nnnn2CS(=O)(=O)c2ccc(C)cc2)N2CCN(c3ncccn3)CC2)cc1 (stereo unspecified)	4.1µM*	9%	?	14%	-1	8
COc1ccc(Nc2ccccc2NC(=O)c2ccccc2Br)cc1	1.7µM*	-39%	2.1µM*	-3%	0	6
COc1ccc2sc(NC(=O)c3ccco3)nc2c1	308%	-123%	56%	-16%	23*	30
COc1ccc(CN2CC(=O)N3[C@H]4c5ccc(OC)cc5OC[C@@H]4[C@H](c4ccccc4)[C@]3(C)C2=O)cc1	4.7µM*	.	?	-26%	.	.
COC(=O)c1ccccc1NC(=O)c1cccnc1	?	-19%	0%	-7%	-2	.
O=C(N/N=C/c1cc2c(cc1Cl)OCO2)c1ccncc1	4%	1%	-10%	7%	2	4
O=C(Cn1c2ccccc2c(=O)c2ccccc21)Nc1ccccc1F	?	8%	?	12%	9	-9
COC(=O)c1ccc(C2NCCc3cc(OC)c(OC)cc32)cc1 (stereo unspecified)	?	-1%	71%	2%	-1	-1
CC(C)c1nc(N(C)S(C)(=O)=O)nc(-c2ccc(F)cc2)c1/C=C/C(O)CC(O)CC(=O)O (stereo unspecified)	1%	.	-14%	.	.	.
c1ccc2oc(SCc3nc4ccccc4s3)nc2c1	180%	-48%	189%	.	43*	+
O=C(CCn1c(=S)[nH]c2cc3c(cc2c1=O)OCO3)N1CCN(c2ccccn2)CC1	.	-33%	.	.	.	.
CN1CCN(S(=O)(=O)c2ccc(Cl)s2)CC1	29%	15%	-6%	.	2	-15
COc1ccc(CN2CCNC(=O)C2CC(=O)NC2CCCCCCC2)cc1OC (stereo unspecified)	12µM*	17%	-8%	20%	-1	-3
Brc1ccc(OCc2cn3ccccc3n2)cc1	i	-36%	i	-2%	36*	73*
COc1cccc(/C=N/n2c(=O)[nH]c3ccccc32)c1OC	64%	-12%	24%	-3%	38*	42*
CCOc1cccc(-c2nnc3sc(-c4cc(OC)c(OC)cc4OC)nn23)c1	1%	?	35%	2%	-3	-1
O=C(Cn1nnc(-c2ccccc2)n1)N/N=C/c1ccco1	-19%	.	306%	1%	1	10
Cc1cccc(OCc2ccc(C(=O)N3CCOCC3)o2)c1	21%	13%	-2%	-6%	5	7
COc1ccc(-c2nnc(SCC(=O)Nc3c(Cl)cc(Cl)cc3C(=O)O)o2)cc1	.	.	.	-4%	.	.
O=C(CSc1nc2ccc(NC(=O)c3ccccc3C(=O)O)cc2s1)Nc1ccc(F)c([N+](=O)[O-])c1	1%	-16%	115%	-3%	25	30*

High-throughput results from PubChem BioAssay.
